Records with an inconclusive call do not appear. Active and inactive are the calls of the source. The call rests on the fitted dose curve; in most records, active means well fitted curve in the direction sought with a large enough effect; inconclusive means small, poorly fitted or top-dose-only effect, or another doubt; inactive means no such curve, though single readings can be large or run the other way.

In this experiment the target is Polyunsaturated fatty acid lipoxygenase ALOX15 (Homo sapiens) (UniProt P16050). As to the kind of experiment: Counterscreen qHTS for inhibitors of human arachidonate 12S-lipoxygenase (ALOX12): ALOX15 Assay. Further: 0% is about no effect. The note with it: purified ALOX15 enzyme activity; series mostly up to 110 µM; activity change, negative = inhibition: at the top concentration. From the text: Assay Provider: Theodore R. Holman Ph.D.
Chain of Polyunsaturated fatty acid lipoxygenase ALOX15 (Homo sapiens) (P16050 whole entry, looked up): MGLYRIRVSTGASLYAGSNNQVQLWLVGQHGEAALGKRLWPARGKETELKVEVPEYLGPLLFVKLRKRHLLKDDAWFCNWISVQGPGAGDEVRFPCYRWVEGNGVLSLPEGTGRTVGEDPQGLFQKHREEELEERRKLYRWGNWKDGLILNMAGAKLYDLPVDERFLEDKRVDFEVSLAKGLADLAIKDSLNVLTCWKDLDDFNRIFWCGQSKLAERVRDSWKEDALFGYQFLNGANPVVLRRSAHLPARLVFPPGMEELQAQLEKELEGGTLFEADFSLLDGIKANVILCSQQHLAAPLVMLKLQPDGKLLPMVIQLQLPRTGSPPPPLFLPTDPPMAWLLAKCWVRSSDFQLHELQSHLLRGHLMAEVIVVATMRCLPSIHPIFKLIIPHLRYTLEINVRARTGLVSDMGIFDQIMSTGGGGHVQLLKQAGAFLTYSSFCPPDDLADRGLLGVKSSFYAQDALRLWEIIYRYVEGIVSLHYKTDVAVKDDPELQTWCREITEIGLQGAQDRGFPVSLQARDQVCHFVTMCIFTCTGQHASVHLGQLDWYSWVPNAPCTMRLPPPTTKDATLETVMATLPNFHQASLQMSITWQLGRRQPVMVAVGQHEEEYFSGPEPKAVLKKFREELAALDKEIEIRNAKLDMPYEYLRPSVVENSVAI
University of California, Santa Cruz, California
Human lipoxygenase 12hLO is a member of the closely related lipoxygenase family of enzymes which catalyze the site-specific oxidation of arachidonic acid to various hormone precursor molecules and as such is a candidate for drug development in a variety of disease areas, such as cancer and inflammation. Inhibition of 12hLO activity was screened by utilizing arachidonic acid as a substrate. The extent of hydroperoxide product formation was measured by a secondary chromogenic reaction in which xylenol orange (XO, Sigma-Aldrich, cat. number 39,818-7) reacts with the ferric ions produced from the reaction between the hydroperoxide and ferrous ions. The Fe (III)-XO complex is characterized with red-shifted absorbance at 560 nm. A purified preparation of human 12hLO was supplied by Dr. Holman laboratory, University of California, Santa Cruz.
An assay against arachidonate 15-lipoxygenase (ALOX15) was developed to assess selective inhibition against ALOX12. Desired compounds would show potent inhibition against ALOX12 and minimal to no inhibition against ALOX15.
SEQUENCE No. (e.g., 1, 2, 3, etc.); PARAMETER (e.g., Cells, Incubation, Reagent, etc.); VALUE; DESCRIPTION
1; Enzyme; 3 uL; 40 nM ALOX15 (15hLO-1) enzyme solution dispensed in 1536-well Greiner black, clear bottom plates.
2; Compound; 23 nL; compounds and controls were added.
3; Incubate; 15 min; room temperature.
4; Substrate; 1 uL; 50 uM arachidonic acid (final concentration).
5; Incubate; 30 min; room temperature.
6; Reagent; 4 uL; Fe-XO solution was added to each well.
8; Incubation; 30 min; room temperature
9; Detector; absorbance; Read 1 at 405 nm absorbance using ViewLux (PerkinElmer) CCD imager.
10; Detector; absorbance; Read 2 at 573 nm absorbance using ViewLux (PerkinElmer) CCD imager.
NOTES (numbers refer to sequence above)
1; 40 nM ALOX15 (final concentration) in buffer solution (25 mM Hepes, 0.01% Triton X-100, pH 7.5) was dispensed in columns 1, 2, 5 - 48. Column 1 is neutral (100% activity). Buffer only was dispensed in columns 3 and 4 as no enzyme negative controls. The plates were covered with metal lids with gas-exchange holes.
2; Compounds were pin transferred via a Kalypsys Pin Tool (Wako USA) in column 5 - 48. Control compound was transferred in column 2, titration of nordihydroguaiaretic acid (NDGA, Sigma-Aldrich, N5023) with top concentration of 10 mM in DMSO then 1:2 dilution in duplicate. Dilution factor of 23 nL into 4 uL final assay volume.
3; Covered assay plates were incubated for 15 min at room temperature.
4; Substrate was added to start the reaction; 50 uM arachidonic acid (Sigma-Aldrich, St. Louis, MO) was dispensed throughout the plate.
6; Chromogenic detection reagent solution (divalent iron/xylenol orange, Fe-XO) was added to each well: 200 uM xylenol orange, 300 uM ferrous ammonium sulfate prepared freshly in 50 mM sulfuric acid.
9, 10; Two absorbance readouts were obtained at 405 nm and at 573 nm using a ViewLux high-throughput CCD plate imager (PerkinElmer). The 573 to 405 (Read 2 / Read 1) absorbance ratio was used to compute reaction progress.
`Cn1nc(C2CCNC2)c2c(C(=O)NCc3ccncc3)cc(C3CC3)nc21` (stereo not given): the “activity change, negative = inhibition” value is -21.6% (inactive).
As to `Cc1noc(C)c1S(=O)(=O)N1CCC(N2CCOC2=O)CC1`, the “activity change, negative = inhibition” value was -4.98% [at 146 µM] (inactive).
As for `COc1cccc(N2C(=O)NC(=NC3CCCCC3)C23CCCN([S+](=O)([O-])c2cccs2)C3)c1` (stereo not given), the “activity change, negative = inhibition” value was -28.6% (inactive).
Under `CN1CC(=O)N(C2CCCNCC2)Cc2c1ncnc2N1CCN(c2ccccn2)CC1` (stereo not given) stands -0.605% (inactive).
Under `COc1ccc(CNc2ncnc3c2CN(C2CCNC2)C(=O)CN3C)cc1OC` (stereo not given) stands -20.1% (inactive).
With `NCc1ccc(-c2cccc(Cl)c2)cc1` the figure was 26.5% [at 146 µM] (inactive); with `O=C(N1CCOCC1)N1CCn2c(nnc2-c2cncc(Br)c2)C1`, -22.6% (inactive).
As for `CN1CC(=O)N(c2ccc(Cl)cc2)Cc2c(NC3CCNCC3)ncnc21`, the “activity change, negative = inhibition” value is -20.7% (inactive).
Under `O=C(c1ccccc1)N1Cc2ccccc2CC2(CCN(CC3CCNC3)C2)C1` (stereo not given) stands 5.43% (inactive); under `O=C(c1cc(C2CC2)nc2c1c(C1CCCN1)nn2-c1ccccc1)N1CCOCC1` (stereo not given), -11.8% (inactive).
In the case of `CN1CC(=O)N(C2CCNC2)Cc2c(NCC3(O)CCCCC3)ncnc21` (stereo not given), the “activity change, negative = inhibition” value is -12.9% (inactive).
With `Cc1noc(C)c1C(=O)N1Cc2ccccc2CC2(CCN(CC3CCNCC3)C2)C1` (stereo not given) the figure was -0.0561% (inactive); with `COc1ccc(CNc2ncnc3c2CN(C2CCNCC2)C(=O)CN3C)cc1OC`, -24.5% (inactive); with `COc1ccc(CN2CCCCC23Cc2ccccc2CNC3=O)c(OC)c1` (stereo not given), -15.9% (inactive).
Turning to `Fc1ccc(OC2CN(CC3CC3)C2)cc1F`, the “activity change, negative = inhibition” value was -14% [at 233 µM] (inactive).
With `CC(C)Cc1ccc(CN2CCC3(Cc4ccccc4CNC3=O)C2)cc1` (stereo not given) the figure was -25% (inactive).
Under `O=Cc1ccc(-c2ccc(F)cc2)cc1` stands -22.6% [at 233 µM] (inactive); under `c1ccc(NCCN2CCCC2)cc1`, -6.97% [at 233 µM] (inactive); under `CN(C)CCCC(=O)N1Cc2ccccc2CC2(CCCCN2CC2CCNCC2)C1` (stereo not given), -16.9% (inactive).
Under `COc1ccc(N2CC3CCC(C2)N3Cc2ccc(-c3cccnc3)cc2)cc1` stands -22% (inactive).
`O=C(c1ccc(C(F)(F)F)cc1)N1CCCC2(CC(c3ccccc3)=NO2)C1` (stereo not given): the “activity change, negative = inhibition” value was 2.85% (inactive).
With `COc1cccc([S+](=O)([O-])N2CCn3c(nn(-c4ccc(Cl)cc4)c3=O)C2)c1` the figure was 4.67% (inactive).
Under `Cc1ccc(C(=O)N2CCC3(CC(C(C)C)=NO3)C2)cc1` (stereo not given) stands 12.7% [at 146 µM] (inactive); under `CCCCCNc1ncnc2c1CN(C1CCNCC1)C(=O)CN2C`, -5.83% [at 146 µM] (inactive); under `NCC(=O)N1CCC2(CC1)CN(C(=O)Cc1cccc(Cl)c1)CCO2`, -12.9% (inactive).
Under `Cc1cc(C(=O)NCc2cccs2)c2c(C3CCNC3)noc2n1` (stereo not given) stands -7.35% [at 146 µM] (inactive); under `CC(=O)N1CCC2(CC1)CN(C(=O)Cc1csc(N)n1)Cc1ccccc1O2`, -4.11% (inactive); under `Cn1ncc2c(C(=O)NCCc3ccc(Cl)cc3)cc(-c3ccc([S+](C)(=O)[O-])cc3)nc21`, -20.8% (inactive).
On to `Cc1ccc(C(=O)N2CCC(N3Cc4ccccc4C3=O)CC2)cc1`, for which the “activity change, negative = inhibition” value is 9.7% [at 146 µM] (inactive).
With `CN1CC(=O)N(C2CCCNCC2)Cc2c1ncnc2N1CCc2ccccc2C1` (stereo not given) the figure was -3.43% (inactive); with `Cc1ccc2nc(C3CCN(Cc4ccc(-c5cccs5)cc4)CC3)[nH]c(=O)c2c1`, -12% (inactive).
With `CC(CCc1ccccc1)Nc1ncnc2c1CN(C1CCNC1)C(=O)CN2C` (stereo not given) the figure was -15.6% (inactive).
Under `CN(C)C(=O)N1CCn2c(nnc2-c2cncc(Br)c2)C1` stands -17% [at 146 µM] (inactive); under `CC(=O)NCCC(=O)N1Cc2ccccc2CC2(CCCN2CC2CCNCC2)C1` (stereo not given), -22.8% (inactive).
Consider `COc1ccc(N2CC3CCC(C2)N3C(C)=O)cc1`, for which the “activity change, negative = inhibition” value was -12% [at 146 µM] (inactive).
With `COc1ccc(C(=O)N2CCn3c(nnc3C3CCNCC3)C2)cc1` the figure was -8.92% (inactive).
Take `COc1cccc(N2C(=O)NC(=NC3CCCC3)C23CCN(CC2CC2)C3)c1` (stereo not given): the “activity change, negative = inhibition” value is -4.92% (inactive).
Under `NCCC(=O)N1CCC2(CC1)CN(C(=O)Cc1ccc(Cl)cc1)CCO2` stands -29% (inactive); under `CCN1CCCC12Cc1ccccc1CN([S+](C)(=O)[O-])C2` (stereo not given), 17.5% [at 146 µM] (inactive).
With `CCc1ccc(CN2CCC3(Cc4ccccc4CNC3=O)C2)s1` (stereo not given) the figure was -17.1% [at 146 µM] (inactive).

The values above are taken from PubChem BioAssay AID1671192 (National Center for Advancing Translational Sciences (NCATS), 2021).
